Measurements from PMC8384837, “Expanding the binding specificity for RNA recognition by a PUF domain”.
Where a chain is given by its changes, count along the chain named.

Legend:
Test in all cases: yeast three-hybrid, YBZ-1, SC-Leu-His + 0.5 mM 3-AT, 4 days
Details in all cases: tags: N-Gal4 AD-HA kept; label: inside an RPR1-promoter hybrid RNA with tandem MS2 sites; ssRNA
PUM1 PUF domain R3-LSV = PUM1 PUF domain R3-LSV (Homo sapiens, UniProt Q14671 828-1176, C935L;R936S;Q939V)
Method in brief: (§1)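 Each repeat of the Pumilio-1 PUF domain was randomized at its three base-contacting residues, and these libraries were co-expressed from a centromeric plasmid with matching RNA elements in strain YBZ-1. After four days on SC-Leu (input) or SC-Leu-His + 0.5 mM 3-AT (selection), the repeat regions were PCR-amplified and Illumina-sequenced. The interaction score compares variant frequency between input and selection as a log change, computed in log2 with a pseudocount of 1 for absent variants.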

PUM1 PUF domain R3-MRS = PUM1 PUF domain R3-MRS (Homo sapiens, UniProt Q14671 828-1176, C935M;Q939S)
Method in brief: as §1

PUM1 PUF domain R3-LWN = PUM1 PUF domain R3-LWN (Homo sapiens, UniProt Q14671 828-1176, C935L;R936W;Q939N)
Method in brief: as §1

PUM1 PUF domain R3-RPG = PUM1 PUF domain R3-RPG (Homo sapiens, UniProt Q14671 828-1176, C935R;R936P;Q939G)
Method in brief: as §1

PUM1 PUF domain R1-MGR = PUM1 PUF domain R1-MGR (Homo sapiens, UniProt Q14671 828-1176, S863M;R864G;Q867R)
Method in brief: as §1

PUM1 PUF domain R1-YWR = PUM1 PUF domain R1-YWR (Homo sapiens, UniProt Q14671 828-1176, S863Y;R864W;Q867R)
Method in brief: as §1

PUM1 PUF domain R7-RGY = PUM1 PUF domain R7-RGY (Homo sapiens, UniProt Q14671 828-1176, S1079R;N1080G;E1083Y)
Method in brief: as §1

PUM1 PUF domain R7-RQL = PUM1 PUF domain R7-RQL (Homo sapiens, UniProt Q14671 828-1176, S1079R;N1080Q;E1083L)
Method in brief: as §1

PUM1 PUF domain R5-RGG = PUM1 PUF domain R5-RGG (Homo sapiens, UniProt Q14671 828-1176, C1007R;R1008G;Q1011G)
Method in brief: as §1

PUM1 PUF domain R5-SVG = PUM1 PUF domain R5-SVG (Homo sapiens, UniProt Q14671 828-1176, C1007S;R1008V;Q1011G)
Method in brief: as §1

PUM1 PUF domain R8-AWK = PUM1 PUF domain R8-AWK (Homo sapiens, UniProt Q14671 828-1176, N1122A;Y1123W;Q1126K)
Method in brief: as §1

PUM1 PUF domain R6-GYQ = target: T1, PUM1 PUF domain R6-GYQ (Homo sapiens, UniProt Q14671 828-1176, N1043G)
T1 sequence: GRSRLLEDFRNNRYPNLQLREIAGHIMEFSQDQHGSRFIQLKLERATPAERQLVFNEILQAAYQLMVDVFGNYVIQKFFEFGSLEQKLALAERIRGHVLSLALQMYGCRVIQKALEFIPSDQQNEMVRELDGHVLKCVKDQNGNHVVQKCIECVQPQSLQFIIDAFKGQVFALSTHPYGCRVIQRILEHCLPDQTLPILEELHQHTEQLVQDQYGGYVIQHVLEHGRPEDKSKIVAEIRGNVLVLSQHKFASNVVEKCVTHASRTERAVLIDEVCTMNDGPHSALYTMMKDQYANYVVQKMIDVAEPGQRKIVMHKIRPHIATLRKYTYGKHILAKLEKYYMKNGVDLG
Method in brief: as §1

PUM1 PUF domain R4-PWN = PUM1 PUF domain R4-PWN (Homo sapiens, UniProt Q14671 828-1176, N971P;H972W;Q975N)
Method in brief: as §1

PUM1 PUF domain R4-DFT = PUM1 PUF domain R4-DFT (Homo sapiens, UniProt Q14671 828-1176, N971D;H972F;Q975T)
Method in brief: as §1

PUM1 PUF domain R6-VWA = target: T2, PUM1 PUF domain R6-VWA (Homo sapiens, UniProt Q14671 828-1176, N1043V;Y1044W;Q1047A)
T2 sequence: T1 sequence with G216V, Y217W, Q220A
Method in brief: as §1

PUM1 PUF domain R4-GNR = PUM1 PUF domain R4-GNR (Homo sapiens, UniProt Q14671 828-1176, N971G;H972N;Q975R)
Method in brief: as §1

Sequence: GGCUAGAACUAGUGGAUCCCCCGGCGCCCGGCGGCUCGAGCCCGGGUAAGUGUAAGUAGUCUGCAUGCCGCCGGGCGCCAUGCCUGCAGGUCGACUCUAGAAAACAUG
- binding signal (PUM1 PUF domain R3-LSV): 3.37 log2 enrichment (interaction score)
- binding signal (PUM1 PUF domain R3-MRS): 4.95 log2 enrichment (interaction score)

Sequence: GGCUAGAACUAGUGGAUCCCCCGGCGCCCGGCGGCUCGAGCCCGGGUAAGUGUAAUUAGUCUGCAUGCCGCCGGGCGCCAUGCCUGCAGGUCGACUCUAGAAAACAUG
- binding signal (PUM1 PUF domain R3-LSV): 2.26 log2 enrichment (interaction score)
- binding signal (PUM1 PUF domain R3-LWN): 4 log2 enrichment (interaction score)
- binding signal (PUM1 PUF domain R3-MRS): 2.96 log2 enrichment (interaction score)
- binding signal (PUM1 PUF domain R3-RPG): 4.38 log2 enrichment (interaction score)

Sequence: GGCUAGAACUAGUGGAUCCCCCGGCGCCCGGCGGCUCGAGCCCGGGUAAGUGUAAAUCGUCUGCAUGCCGCCGGGCGCCAUGCCUGCAGGUCGACUCUAGAAAACAUG
- binding signal (PUM1 PUF domain R1-MGR): 1.49 log2 enrichment (interaction score)
- binding signal (PUM1 PUF domain R1-YWR): 4.68 log2 enrichment (interaction score)

Sequence: GGCUAGAACUAGUGGAUCCCCCGGCGCCCGGCGGCUCGAGCCCGGGUAAGUGUAAAUUGUCUGCAUGCCGCCGGGCGCCAUGCCUGCAGGUCGACUCUAGAAAACAUG
- binding signal (PUM1 PUF domain R1-MGR): 2.75 log2 enrichment (interaction score)
- binding signal (PUM1 PUF domain R1-YWR): 4.46 log2 enrichment (interaction score)

Sequence: GGCUAGAACUAGUGGAUCCCCCGGCGCCCGGCGGCUCGAGCCCGGGUAAGUUUAAAUAGUCUGCAUGCCGCCGGGCGCCAUGCCUGCAGGUCGACUCUAGAAAACAUG
- binding signal (PUM1 PUF domain R7-RGY): 2.43 log2 enrichment (interaction score)
- binding signal (PUM1 PUF domain R7-RQL): 3.63 log2 enrichment (interaction score)

Sequence: GGCUAGAACUAGUGGAUCCCCCGGCGCCCGGCGGCUCGAGCCCGGGUAAGUGUCAAUAGUCUGCAUGCCGCCGGGCGCCAUGCCUGCAGGUCGACUCUAGAAAACAUG
- binding signal (PUM1 PUF domain R5-RGG): 2.8 log2 enrichment (interaction score)

Sequence: GGCUAGAACUAGUGGAUCCCCCGGCGCCCGGCGGCUCGAGCCCGGGUAAGUGUUAAUAGUCUGCAUGCCGCCGGGCGCCAUGCCUGCAGGUCGACUCUAGAAAACAUG
- binding signal (PUM1 PUF domain R5-RGG): 2.55 log2 enrichment (interaction score)

Sequence: GGCUAGAACUAGUGGAUCCCCCGGCGCCCGGCGGCUCGAGCCCGGGUAAGUGUGAAUAGUCUGCAUGCCGCCGGGCGCCAUGCCUGCAGGUCGACUCUAGAAAACAUG
- binding signal (PUM1 PUF domain R5-SVG): 2.82 log2 enrichment (interaction score)

Sequence: GGCUAGAACUAGUGGAUCCCCCGGCGCCCGGCGGCUCGAGCCCGGGUAAGUGUAAAUAGUCUGCAUGCCGCCGGGCGCCAUGCCUGCAGGUCGACUCUAGAAAACAUG
- binding signal (PUM1 PUF domain R8-AWK): 5.21 log2 enrichment (interaction score)
- binding signal (PUM1 PUF domain R6-GYQ): 3.62 log2 enrichment (interaction score)
- binding signal (PUM1 PUF domain R4-PWN): 2.08 log2 enrichment (interaction score)
- binding signal (PUM1 PUF domain R4-DFT): 3.18 log2 enrichment (interaction score)
- binding signal (PUM1 PUF domain R6-VWA): 4.02 log2 enrichment (interaction score)

Sequence: GGCUAGAACUAGUGGAUCCCCCGGCGCCCGGCGGCUCGAGCCCGGGUAAGCGUAAAUAGUCUGCAUGCCGCCGGGCGCCAUGCCUGCAGGUCGACUCUAGAAAACAUG
- binding signal (PUM1 PUF domain R8-AWK): 4.69 log2 enrichment (interaction score)

Sequence: GGCUAGAACUAGUGGAUCCCCCGGCGCCCGGCGGCUCGAGCCCGGGUAAGUGUACAUAGUCUGCAUGCCGCCGGGCGCCAUGCCUGCAGGUCGACUCUAGAAAACAUG
- binding signal (PUM1 PUF domain R4-GNR): 1.04 log2 enrichment (interaction score)

Sequence: GGCUAGAACUAGUGGAUCCCCCGGCGCCCGGCGGCUCGAGCCCGGGUAAGUGUAUAUAGUCUGCAUGCCGCCGGGCGCCAUGCCUGCAGGUCGACUCUAGAAAACAUG
- binding signal (PUM1 PUF domain R4-GNR): 3.44 log2 enrichment (interaction score)

Sequence: GGCUAGAACUAGUGGAUCCCCCGGCGCCCGGCGGCUCGAGCCCGGGUAAGUGAAAAUAGUCUGCAUGCCGCCGGGCGCCAUGCCUGCAGGUCGACUCUAGAAAACAUG
- binding signal (PUM1 PUF domain R6-VWA): 6 log2 enrichment (interaction score)
